Data taken from the supplement of paper PMC6992640.

system: WHIM30 (cells of a triple-negative basal-like breast cancer xenograft); assay: cell viability of combination (% of vehicle); higher = less cytotoxic; settings: 1 µM; 72 h; partner dose: 10 nM
Method: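 PDX cells were treated for 72 h with each drug at 1 µM plus carfilzomib (10 nM; 100 nM for WHIM2). Luciferase viability is expressed as percent of vehicle.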

Row | SMILES | cell viability of combination
1 | Cc1cc(C(C#N)c2ccc(Cl)cc2)c(Cl)cc1NC(=O)c1cc(I)cc(I)c1[O-].[Na+] (stereo not given) [Closantel Sodium] + CC(C)C[C@H](NC(=O)[C@H](CCc1ccccc1)NC(=O)CN1CCOCC1)C(=O)N[C@@H](Cc1ccccc1)C(=O)N[C@@H](CC(C)C)C(=O)[C@@]1(C)CO1 [Carfilzomib] | 17.8
2 | CCCCCCCCCCCC[N+](C)(C)CCOc1ccccc1.[Br-] [Domiphen Bromide] + CC(C)C[C@H](NC(=O)[C@H](CCc1ccccc1)NC(=O)CN1CCOCC1)C(=O)N[C@@H](Cc1ccccc1)C(=O)N[C@@H](CC(C)C)C(=O)[C@@]1(C)CO1 [Carfilzomib] | 9.06
3 | Cc1cc(C(C#N)c2ccc(Cl)cc2)c(Cl)cc1NC(=O)c1cc(I)cc(I)c1O (stereo not given) [Closantel] + CC(C)C[C@H](NC(=O)[C@H](CCc1ccccc1)NC(=O)CN1CCOCC1)C(=O)N[C@@H](Cc1ccccc1)C(=O)N[C@@H](CC(C)C)C(=O)[C@@]1(C)CO1 [Carfilzomib] | 16.8
4 | CCCCCCCCCCCCCCCC[n+]1ccccc1.[Cl-] [Cetylpyridinium Chloride] + CC(C)C[C@H](NC(=O)[C@H](CCc1ccccc1)NC(=O)CN1CCOCC1)C(=O)N[C@@H](Cc1ccccc1)C(=O)N[C@@H](CC(C)C)C(=O)[C@@]1(C)CO1 [Carfilzomib] | 11.9
5 | CCCCCCCCCCCCCCCC[N+](C)(C)C.[Br-] [Cetrimonium Bromide (CTAB)] + CC(C)C[C@H](NC(=O)[C@H](CCc1ccccc1)NC(=O)CN1CCOCC1)C(=O)N[C@@H](Cc1ccccc1)C(=O)N[C@@H](CC(C)C)C(=O)[C@@]1(C)CO1 [Carfilzomib] | 12
